Laboratory results as given in the supplement of paper PMC3334620.
The full ranking holds about 33,000 sequences; the median of “E-score (-0.5 to 0.5)” is about -0.054, and the highest 2% start at about 0.39. The sample holds the highest values, similar sequences and a random draw of the others, so the mix is not that of the screen.

Target: Ylr278c (UniProt Q05854)
Experiment: PBM E-score (8-mer binding enrichment) (E-score (-0.5 to 0.5)); higher = stronger / more preferred TF binding
Settings: protein concentration: 200 nM; construct: GST-DNA-binding domain
Protocol: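 Universal 'all 10-mer' protein binding microarrays (Agilent AMADID 015681) probed with GST-tagged S. cerevisiae TFs (full-length or DBD) made by in vitro transcription/translation (PURExpress), about 100-200 nM. Bound TF was detected with fluorescent anti-GST. Each ungapped 8-mer (which stands for itself and its reverse complement) is scored by the PBM enrichment score (E-score), a modified Wilcoxon-Mann-Whitney statistic from -0.5 to +0.5, computed with the Universal PBM Analysis Suite. Scale: above 0.35 generally sequence-specific binding.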

Sequence of UniProt Q05854 (Q05854 whole entry): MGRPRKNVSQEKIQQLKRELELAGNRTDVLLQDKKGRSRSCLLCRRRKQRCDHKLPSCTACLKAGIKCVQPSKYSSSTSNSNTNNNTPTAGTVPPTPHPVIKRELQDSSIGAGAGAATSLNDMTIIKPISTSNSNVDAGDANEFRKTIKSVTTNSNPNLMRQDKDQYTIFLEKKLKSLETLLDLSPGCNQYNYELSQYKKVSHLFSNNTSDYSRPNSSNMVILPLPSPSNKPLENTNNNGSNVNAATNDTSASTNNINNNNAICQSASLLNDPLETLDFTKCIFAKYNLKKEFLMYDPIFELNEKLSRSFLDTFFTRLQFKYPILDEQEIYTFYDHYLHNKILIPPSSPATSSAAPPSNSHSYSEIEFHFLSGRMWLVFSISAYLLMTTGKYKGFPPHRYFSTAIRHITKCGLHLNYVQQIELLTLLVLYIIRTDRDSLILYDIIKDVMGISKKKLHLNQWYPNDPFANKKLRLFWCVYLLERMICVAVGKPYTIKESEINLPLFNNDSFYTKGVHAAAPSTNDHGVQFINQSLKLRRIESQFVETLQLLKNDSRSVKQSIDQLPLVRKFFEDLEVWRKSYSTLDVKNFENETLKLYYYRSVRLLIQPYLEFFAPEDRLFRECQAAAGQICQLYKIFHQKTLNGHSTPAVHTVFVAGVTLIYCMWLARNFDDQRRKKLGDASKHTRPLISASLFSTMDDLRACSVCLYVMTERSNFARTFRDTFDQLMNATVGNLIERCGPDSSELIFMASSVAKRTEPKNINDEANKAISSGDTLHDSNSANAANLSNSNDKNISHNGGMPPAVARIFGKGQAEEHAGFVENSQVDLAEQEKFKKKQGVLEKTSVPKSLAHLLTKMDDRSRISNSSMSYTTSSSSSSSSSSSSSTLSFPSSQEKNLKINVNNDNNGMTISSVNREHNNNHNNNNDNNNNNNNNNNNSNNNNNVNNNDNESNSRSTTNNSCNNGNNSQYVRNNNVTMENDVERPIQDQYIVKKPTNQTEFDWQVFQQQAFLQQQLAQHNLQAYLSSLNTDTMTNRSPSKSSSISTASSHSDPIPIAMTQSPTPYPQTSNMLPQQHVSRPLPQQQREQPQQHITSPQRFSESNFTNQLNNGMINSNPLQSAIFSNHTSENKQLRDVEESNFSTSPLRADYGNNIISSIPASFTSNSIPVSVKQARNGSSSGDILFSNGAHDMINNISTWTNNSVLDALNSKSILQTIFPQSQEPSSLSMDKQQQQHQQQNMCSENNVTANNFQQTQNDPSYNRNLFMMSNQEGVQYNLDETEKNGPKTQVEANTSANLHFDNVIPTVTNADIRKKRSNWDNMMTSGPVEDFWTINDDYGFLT

Sequence | PBM E-score
CACCTCCA | 0.0316
GGTCCAAA | 0.0394
CAGAGGAG | -0.243
CAGTCCGG | 0.367
ATGTCCTG | -0.0169
AACTGGGG | 0.00524
GTTGCTTA | -0.107
CGGAGGAG | 0.417
ACTCCAAA | -0.118
GCCGAAAA | 0.359
GCTCGGAA | 0.338
ACCGGTAT | 0.277
CGCCGAAG | 0.365
CTGATTTC | -0.0243
GCGATTCC | 0.237
ATCGGAAC | 0.406
TAAGAGGA | -0.0178
GGGAGGAC | 0.0177
ATACAGCA | -0.0117
TACCCGTA | -0.0475
CGCCGGCG | 0.463
GACGGACA | 0.328
ACCTCGCT | -0.0554
ATAGTCCG | 0.413
AATGCCGC | 0.352

Sequence | PBM E-score
AGGCCGTA | 0.0868
CGTTCGTA | 0.0114
AATCGGGA | 0.231
ACTCCTCA | -0.21
CCCGGAAG | 0.39
GTACTAGA | -0.178
AGAAATCG | 0.0562
CTAGTTCC | 0.0969
CTCGGAGC | 0.431
ACCAGGAT | -0.0342
CGGGGGAA | 0.255
ACATCCGG | 0.444
CCTCGGAA | 0.39
CGGACAAA | 0.425
CAGGGCCG | 0.181
GGAGAGTA | 0.243
AAAGCCGT | 0.137
CAAGATTG | -0.151
AAAAAGAG | -0.21
GTCTGCGA | -0.207
CTCCGGGC | 0.448
AGGCCACG | -0.0792
GATTCGAA | 0.102
GCCCGGCA | 0.255
CCGCGGAA | 0.414

Sequence | PBM E-score
CTAAAGAC | -0.12
GAGTGAGC | -0.125
CGAGAATA | 0.0398
ACTCAATA | -0.101
ATTTCGGG | 0.235
ACGGCGCC | 0.184
AGGGGTTC | 0.0104
CGAATGGA | -0.121
CAGGTCCG | 0.353
GGGCTCAC | -0.0724
AATCGGGC | 0.0936
AATGTCCA | -0.115
TCCGGTAA | 0.44
AGTCCGAT | 0.458
AGCCCATG | -0.131
ATCCCCCG | 0.3
TCTCCGAA | 0.455
AGCTAGAC | -0.174
AGCGGAAA | 0.358
CAACCCCG | 0.397
ACGGAGGA | 0.383
ATTTCCGC | 0.397
ATTTAAGA | -0.154
AGGCGGAA | 0.304
AACCCCGT | 0.381

Sequence | PBM E-score
AACCGCAG | -0.0582
AGGAAGTC | -0.156
CAGTCCAA | -0.218
ACCGAAGA | 0.183
CTGGATTC | -0.00018
TGCGGACA | 0.356
CGGAGCCA | 0.402
TGGAGCCA | -0.194
AATATCTC | 0.0682
GACTCCGA | 0.467
AATACCGC | 0.268
CGAATGTC | 0.101
AGGTAACG | -0.0647
AGGGTGCC | -0.211
AGATCGCC | -0.00696
GTCCCGCA | 0.163
AGGGGTTA | -0.171
CATCCCAC | -0.135
CGCCGGGC | 0.378
AGGACCCG | 0.158
CAGCCGGA | 0.434
CCCACTGA | -0.155
ACTGAGGC | 0.105
GGCGTGTA | -0.155
CATCTCCA | 0.0295

Sequence | PBM E-score
ACATTGCA | -0.0533
AGGTCCAA | -0.179
ACCGCCGC | 0.235
GACCGGTC | 0.397
GGACCGGA | 0.442
ACGTACTG | -0.138
AACGGAAT | 0.379
ACCTCCTG | -0.253
AGGAGCTA | -0.144
ATGTTGCC | -0.036
AGTCCGGA | 0.476
TAAGGAAA | -0.131
GACCGGAC | 0.383
GAGCGGCA | 0.207
AGAGATAG | -0.0754
GTCCGTGA | 0.278
AAACGACC | -0.0492
TCACTCCA | -0.0238
ATCCAAGG | 0.0179
AGCAGACG | -0.00216
AACGCCGC | 0.339
ATAGTCCA | -0.109
CACCTCCG | 0.425
CCGGAATA | 0.434
CCGGATCC | 0.42

Sequence | PBM E-score
GCCGGGAC | 0.255
AATTCCGG | 0.48
GGCCCGGA | 0.395
CGGGGTTC | 0.401
GAGGAGGA | -0.246
CTATGCAG | -0.166
ATTCCGCC | 0.418
GATGACGC | -0.146
CCCTAGTC | -0.368
ACTGTGGC | -0.32
AAACCCCC | -0.0651
GTCAACAA | -0.23
GAGCCTAC | 0.0364
GTCCGTAA | 0.331
CCGGGACC | 0.408
ACAGACTC | -0.109
GCCGCCGA | 0.338
CCGGGATA | 0.395
TATCGGGA | 0.288
ACTGGAGC | -0.117
ATTCCTGC | 0.0732
AGGGAGCG | -0.14
ATGGCCAT | 0.0373
AGTGGGAT | -0.00431
ATTCTCCG | 0.474

Sequence | PBM E-score
ACGATCGG | 0.334
CCCCGCAA | 0.225
CGTCCGAA | 0.352
CTGACATC | -0.0317
ATAGCGAA | -0.144
CCAGCTCC | 0.22
GGGAGTCA | -0.00639
ACCGCGGT | 0.178
GGTCTTAC | -0.0198
ATCGGATC | 0.33
AAAGCAGC | -0.0496
CAAGTCCG | 0.455
ACTCCCAC | -0.035
GACTCCTC | -0.135
CCGTCCCG | 0.348
ACTTAAGG | -0.105
GATTCCAA | -0.116
GGGATATA | 0.151
TACGCATA | -0.0249
CACCCCCG | 0.145
AGACACCT | -0.185
AGCCGGGC | 0.167
AAGGTCCG | 0.426
ACTAAGGG | -0.0488
CGTCGTAG | 0.00558

Sequence | PBM E-score
GTGCGGAA | 0.265
AGTTCACC | 0.126
CCCCGGTA | 0.329
GGGAATAC | 0.176
CGCCGGCC | 0.367
AGGTGCAC | 0.0215
TCCGCCGA | 0.437
GGATTTTA | 0.283
ATTCATAC | 0.0829
GTCTTACA | -0.252
ATTATCCG | 0.393
ACAATCGA | -0.178
GCCGGAGA | 0.459
ATCCGCCA | 0.196
AATTTGGC | -0.131
TCCCCGAA | 0.357
ACCAAGAG | -0.29
CGAGATCA | 0.013
CGAGTCCA | -0.144
CGTAAGGC | -0.161
AGGAGGTC | -0.0814
GGCTCGGA | 0.38
AGTCGGGG | 0.282
ACTCCGCC | 0.475
ATGCCCCA | -0.0328

Sequence | PBM E-score
ATGGAGAA | 0.148
AGCGAAGG | -0.0577
CGGCCGTA | 0.225
CCAGCTAG | -0.391
ACTCCTTA | -0.0802
GCCGCAGA | 0.143
GACGCTGA | -0.214
ACTCCACG | 0.0682
ATTCCGAC | 0.451
GCCCTCAC | -0.226
CTTGGAGA | -0.0088
GCACCGGA | 0.429
AACATGAC | -0.0624
CGGACGAA | 0.332
AGTCCCGG | 0.362
CACCGAAG | 0.167
CGCCCGAA | 0.111
AGCGGAGG | 0.302
GACTCGGA | 0.4
GAGTCTCC | 0.291
CTGAGAAG | -0.149
ACCTCCAA | -0.209
CGGCGGAC | 0.411
GGCCGGAA | 0.422
CCCTCGGA | 0.394

Sequence | PBM E-score
ATCCCCGA | 0.379
TGGTTCAA | -0.118
CCGGCGCC | 0.422
ATATCCGA | 0.387
CGCCGGGA | 0.412
CCGGGATC | 0.411
ATTGAACC | -0.0437
CCACCGGC | 0.295
AAGGGCTA | -0.124
CCGGGAGG | 0.261
CCGGACCA | 0.369
GTCGTCGA | -0.121
CGGCCGGC | 0.409
CAGCTCCG | 0.426
CATTCAAG | -0.154
GAGCTGGA | 0.0426
AAAATTAT | 0.214
CTCGGTGC | 0.0178
AGGGCCCG | 0.152
GCCCTTCC | -0.0379
TCGGGAAA | 0.35
TCCTCAGA | 0.0167
GGGCTCAA | -0.00819
TAGCCGCA | 0.041
TCAGAGCA | -0.282

Sequence | PBM E-score
CGCCGAAA | 0.358
ACAAAGCG | -0.0993
CCCTCTAG | -0.311
AACCGGAC | 0.414
GACGGCGC | 0.169
ACGGAGAC | 0.39
ACCTCCTC | -0.0564
CGACTGAC | -0.171
CAGCTCCC | -0.153
CTTCCGGC | 0.371
CCAAAGCA | -0.107
GTACTGCA | -0.0765
CCAACTGG | -0.22
CCGCCGGA | 0.462
CTGAGTGC | -0.133
AAAGAAGA | -0.0104
CTCCCGGC | 0.356
ACGCCCCG | 0.229
CTATCTGA | -0.328
CCCGGCCG | 0.354
CTGCGAAA | -0.0633
GTCCGGCA | 0.41
GTCCCGGA | 0.439
AAATCAAC | -0.111
CTGCCGGA | 0.355

Sequence | PBM E-score
GTCGGGAA | 0.201
TCCTCCAA | -0.245
CGGAGGTA | 0.426
CAGCGGAG | 0.408
TGCCGGCA | 0.347
AACCGGCC | 0.275
ACACCGCT | 0.00228
CCTTCTGC | -0.136
ACACCAAC | -0.126
ACCGAACA | 0.0403
GTACTTTA | -0.191
CAAAGCGG | 0.175
AATTCCCG | 0.345
ACCGGAAC | 0.428
CGGAGCCC | 0.37
TCCGCGAA | 0.343
CGAACGCA | 0.106
CCCGGGGA | 0.358
ACCGGCCG | 0.392
ACCCCCGA | 0.261
GTTGTGTA | -0.159
CGACGGAC | 0.337
AGCAAGAC | -0.0712
AAGATCTT | 0.0756
CCTCTACA | -0.252

Sequence | PBM E-score
AGAAGGAT | -0.269
CGTCAGAA | -0.25
CTGAGGTC | -0.297
CCGTTGAG | 0.0643
CTGGGTCC | 0.0219
TACGGAGA | 0.386
GTCCCTAA | -0.0663
GCCAGTTA | -0.0644
CAGAGTAG | -0.16
CGACACTA | 0.102
CTTATCTA | -0.0407
ATCGAAAG | -0.0309
GAAACTCC | 0.399
CTCGGACA | 0.435
GACGCGGC | 0.079
CGCCGATA | 0.37
CGGAGGAC | 0.423
TGGGAGAA | -0.208
AAGTTACT | 0.0192
ACTTCAGG | -0.0351
ACTCCCGA | 0.217
AGGAGTAC | -0.136
AACGGATA | 0.292
AGGAATTC | -0.0584
AGGAGCTC | -0.122

Sequence | PBM E-score
CATCAAGC | -0.0328
CATCCGGA | 0.436
CCGCTCCA | 0.064
CTCGGAAG | 0.303
GGATGCCA | -0.277
GTGCTCCA | -0.118
ATTGGAAG | -0.0562
AACGGAGA | 0.393
CTCCCCGC | 0.288
CCGGCGGC | 0.407
CCTGTCCC | -0.128
AATCCTGG | -0.0892
CCGGAGCA | 0.473
CCTTAGAG | -0.172
AAAGGCCG | 0.37
ATTCTCTA | -0.0579
GAAGTTAC | 0.0322
AGACGGAT | 0.176
AATCCGTC | 0.297
GGACCGCA | 0.238
